Nrf2 ARE act = activates Nrf2 signaling; AID 624171; AREc32 ARE-luciferase reporter (MCF7-derived line), luminescence, 24 h; Potency, µM (highest dose often 46.1 µM), inactives show at the highest dose activation, actives largely listed as activators; 410,000 compounds, 0.31% hits; note: potency is the fitted concentration of half-maximal effect; % of control where 0% means no effect; nearly all actives have a fitted effect of over 65% in size
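ARE-driven firefly luciferase activity in AREc32 cells measured after a 24 hr compound exposure at 37 deg C, using Steady-Glo reagent and a 30 min room-temperature hold.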
A549 viability = kills or reduces viability of A549 cells in Nrf2 counter-screen; A549 ARE-Fluc cells, CellTiter-Fluor viability, 18-24 h; Potency, µM (top dose mostly 46 µM), for inactives: top-dose activity change, negative = cytotoxicity, most hits filed as inhibitors; 390,000 compounds, 0.16% hits; AID 504648; note: potency is the fitted concentration of half-maximal effect; % is set by controls: 0 for no effect and ±100 for the full control effect
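A549 ARE_Fluc cells in 5% FBS OPTI-MEM were exposed to compounds in concentration-response for 18-24 h at 37 deg C. Viability was read by CellTiter-Fluor fluorescence (Ex 405/Em 525) after 30 min, before the luciferase read.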
Nrf2 block = blocks Nrf2 signaling; A549 ARE-Fluc reporter, luciferase luminescence, 18-24 h; AID 504444; 360,000 compounds, 2.1% hits; Potency, µM (highest dose often 46 µM), without a hit: top-dose activity change, negative = inhibition, hits mostly inhibitors; note: potency is the fitted concentration of half-maximal effect; % is set by controls: 0 for no effect and ±100 for the full control effect; nearly all actives have a fitted effect of over 60% in size
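A549 ARE_Fluc cells (5000/well, 5% FBS OPTI-MEM) pre-incubated 2 h, then treated with compounds 18-24 h at 37C/5% CO2 in concentration-response. CellTiter-Fluor viability read first; BugLite luciferase luminescence after 15 min at room temperature gives Nrf2 activity.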
LDHA block = blocks human lactate dehydrogenase A; P00338; purified LDHA, NADH/diaphorase-resazurin fluorescence; stronger effect = lower value; activity change, % (values are at about 110 or 230 µM); 480,000 compounds, 0.15% hits; AID 1347041; in the data active = activity change below about -30%; inconclusive = mostly about -25% to -30%;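 note: plate controls were DMSO wells for no effect and wells without enzyme for full effect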
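Human LDH5 at 2 nM final in Tris HCl pH 7.4 with 0.06 mM NADH and 0.2 mM pyruvate, reacted 5 minutes at room temperature. Remaining NADH coupled via diaphorase/resazurin; resorufin fluorescence read at 0 and 20 minutes, normalized to enzyme-free and DMSO wells.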
mIDH1 inhibitor = blocks human mutant IDH1 R132H enzyme | IDH1-R132H enzyme, NADPH consumption, diaphorase/resazurin fluorescence | 390,000 compounds, 0.093% hits | O75874 | Potency, µM (top dose mostly 76.6 µM), without a hit: top-dose activity change, negative = inhibition, most hits filed as inhibitors; note: potency is the fitted concentration of half-maximal effect; % is set by controls: 0 for no effect and ±100 for the full control effect; nearly all actives have a fitted effect of over 65% in size
Target sequence (O75874 whole entry R132H, stated change not applied): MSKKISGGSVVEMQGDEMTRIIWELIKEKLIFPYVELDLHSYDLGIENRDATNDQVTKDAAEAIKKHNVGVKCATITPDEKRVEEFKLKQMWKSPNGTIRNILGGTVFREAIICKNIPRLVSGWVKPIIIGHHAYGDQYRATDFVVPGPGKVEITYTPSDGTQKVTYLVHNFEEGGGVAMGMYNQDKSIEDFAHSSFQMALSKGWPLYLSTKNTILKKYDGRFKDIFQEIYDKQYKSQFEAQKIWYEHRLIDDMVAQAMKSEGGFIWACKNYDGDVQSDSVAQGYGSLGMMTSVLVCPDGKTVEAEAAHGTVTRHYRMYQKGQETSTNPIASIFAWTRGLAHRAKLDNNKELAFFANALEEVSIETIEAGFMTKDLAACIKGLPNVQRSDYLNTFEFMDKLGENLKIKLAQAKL
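IDH1-R132H (0.5 ug/mL dispensed) in pH 7.5 Tris buffer was preincubated 30 min with compound, then given a substrate mix of 0.016 mM NADPH and 2 mM alpha-KG for 80 min at room temperature; remaining NADPH was read by diaphorase/resazurin fluorescence.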
ALOX12 inh = inhibitors of human 12S-lipoxygenase ALOX12; Potency, µM (highest dose often 108 µM), inactives show at the highest dose activity change, negative = inhibition, usual class: inhibitors; purified 12hLO, xylenol orange hydroperoxide absorbance; 580,000 compounds, 1.1% hits; note: potency is the fitted concentration of half-maximal effect; % is set by controls: 0 for no effect and ±100 for the full control effect
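Purified human 12hLO at 150 nM in 25 mM Hepes, 0.01% Triton X-100, pH 7.0, preincubated 15 min at room temperature with compound. Reaction started with 40 uM arachidonic acid, 30 min at room temperature. Hydroperoxide measured by Fe-xylenol orange, 573/405 nm absorbance ratio.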
* hit, by the source's call; ? = inconclusive; . = not tested or not shown; [ ] = another dose, or the depositor's remark. Shown are actives, neighbours in structure and some others; about 2.7% of the full set was active somewhere. Unless noted, calls come from the whole dose curve; as a rule, active = well fitted curve in the direction sought with a large enough effect; inconclusive = small, poorly fitted or top-dose-only effect, or another doubt; inactive = no such curve, though single readings can be large; an effect the other way counts as inactive or inconclusive.

SMILES | Nrf2 ARE act | A549 viability | Nrf2 block | LDHA block | mIDH1 inhibitor | ALOX12 inh
CCCCC(=O)Nc1ccc(NC(=O)c2ccc([N+](=O)[O-])cc2)cc1OC | 0.2% | 0.2% | -14.2% | -1.8 | 2.2% | 9.0%
COc1ccc(-c2nc(N(C)Cc3ccco3)c3ccccc3n2)cc1 | . | . | . | 2.4 | . | ?
O=c1[nH]cnc2c1sc1nc(-c3ccccc3)c3c(c12)CCCC3 | -0.7% | 1.6% | 2.5% | -6.6 | 7.1% | -1.0%
O=C(NC1CCCC1)C(c1ccc(O)cc1)N(CC1CCCO1)C(=O)C1COc2ccccc2O1 (centres undefined) | 0.0% | 1.8% | 5.8% | -2.0 | 11.4% | -22.6%
O=c1cc(CO)oc(CN2CCN(c3cccc(C(F)(F)F)c3)CC2)c1O | -1.2% | 3.4% | ? | 3.1 | 3.0% | 1.41µM*
CN(C)CCNC(=O)CCNc1nc(Cl)nc2nc[nH]c12 | . | . | . | -12.3 | . | ?
Cc1sc2nc(-c3ccccn3)[nH]c(=O)c2c1-c1ccccc1 | 5.2% | -9.4% | 11.6µM* | -4.3 | -13.7% | ?
O=C(c1ccc(Cl)cc1)N1CCN(c2ccnc3cc(Cl)ccc23)CC1 | 2.5% | ? | 20.6µM* | -11.8 | -4.0% | -1.0%
O=C(CN1C(=O)c2ccccc2S1(=O)=O)NCCSCc1c(F)cccc1Cl | -0.1% | 2.3% | 5.0% | -3.3 | 3.6% | 8.91µM*
C[n+]1c(-c2ccccc2)cc2c(=Cc3ccc([N+](=O)[O-])cc3)c3ccccc3n21 | 5.1% | ? | ? | 29.9 | 2.8% | 15.8µM*
COCC(C)NC(=O)CSc1cc(-c2ccccc2)c2ccc(OC)cc2n1 (centres undefined) | . | . | . | 5.5 | . | -29.4%
CCOC(=O)c1ccc(NC(=O)Cn2ncc(Cl)c(Cl)c2=O)cc1 | ? | 0.8% | ? | -0.1 | 0.0% | 1.5%
COc1cc(OC)c(OC)cc1/C=C(/C#N)C(=O)c1c(Cl)cccc1Cl | . | . | . | 0.7 | . | 5.2%
O=C(COC(=O)c1ccc2ccccc2n1)Nc1cccc(Oc2ccccc2)c1 | . | . | . | -4.0 | . | -17.3%
O=C(Cc1cccc2ccccc12)Nc1ccccc1C(=O)O | 0.2% | -0.5% | ? | -11.5 | 6.5% | 0.0%
Clc1cccc(-c2nc3ccccn3c2Nc2ccc3c(c2)OCCO3)c1 | 1.7% | -25.0% | ? | 8.0 | -6.6% | 6.31µM*
CCOc1ccc(S(=O)(=O)N2CCN(C(=O)CCOc3ccccc3C)CC2)cc1 | 0.4% | -16.0% | 16.4µM* | -6.4 | 1.0% | -28.6%
CC(=O)NC1(C)CCCN(Cc2cccc(Nc3ccccc3)c2)C1 (centres undefined) | . | . | . | . | . | -21.3%[176 µM]
CO/N=C/c1ccc(N2CCN(C(=O)c3cccc(C(F)(F)F)c3)CC2)c([N+](=O)[O-])c1 | 0.6% | ? | ? | -2.7 | 3.7% | 0.0%
CN(C(=O)c1ccc(NC(=O)Cc2ccc(NC(=O)C3CCCN(C(=O)CCc4ccccc4)C3)cc2)cc1)C1CC1 (centres undefined) | 3.7% | -11.0% | 11.6µM* | -4.4 | -2.9% | -2.7%
CCOc1cc(/C=C/c2nc3ccc(OC)cc3s2)ccc1O | . | . | . | 3.3 | . | ?
CCS(=O)(=O)Nc1ccc(C2=NN(C(=O)c3ccccc3)C(c3cccs3)C2)cc1 (centres undefined) | 0.1% | -21.3% | ? | 0.7 | -9.2% | -0.3%
Cc1ccc(C)c(NS(=O)(=O)c2cc(C(=O)N3CCc4ccccc4C3)ccc2Cl)c1 | -0.9% | -18.2%[1.84 µM] | 18.4µM* | -3.6 | 12.2% | 7.1%[57.4 µM]
COc1ccc(-n2nnnc2S(=O)(=O)CC(=O)N2CCCCC2)cc1 | -4.0% | ? | 25.9µM* | -6.5 | 4.4% | .
O=[N+]([O-])c1ccccc1/C=C/C=N/n1c(-c2ccco2)n[nH]c1=S | 10µM* | -3.9% | 6.7% | -9.6 | 3.0% | ?
SMILES | Nrf2 ARE act | A549 viability | Nrf2 block | LDHA block | mIDH1 inhibitor | ALOX12 inh
Oc1ccc(Br)cc1/C=N/NC(=S)NCCc1ccccc1 | 0.5% | -6.5% | -9.8% | -8.5 | 5.1% | ?
O=C(CSc1nnc2ccc3ccccc3n12)c1ccc(F)cc1 | 12.6µM* | 0.1% | ? | -9.6 | -5.1% | -1.1%
CCCCCCCCCCCCCCCC[N+](C)(C)Cc1ccc(F)cc1 | -2.4% | -12.3% | ? | 0.8 | 5.0% | 44.7µM*
Cc1[nH]c2ccc(C(=O)Nc3ccncc3)cc2c1C | 3.6% | -3.4% | 11.6µM* | -6.7 | 21.4% | 0.6%
Clc1ccc(N2CCN(c3ncnc4nc[nH]c34)CC2)cc1Cl | . | . | . | -31.1* | . | -25.7%
Cc1occc1-c1nnc(SC(C)C(=O)N2CCc3ccccc32)o1 (centres undefined) | . | . | . | -5.7 | . | 4.1%
O=C(N/N=C/c1ccc(O)cc1O)c1ccc(CN2C(=O)c3cccc4cccc2c34)cc1 | 0.2% | ? | 9.2µM* | -6.9 | 5.9% | 14.5%
CCc1ccc2oc(C(=O)Nc3ccc(S(=O)(=O)N(CC)c4ccccc4)cc3)cc(=O)c2c1 | . | . | . | 4.8 | . | ?
Cc1ccc(C(=O)Oc2ccc(/C=C3\C(=N)N4N=C(N5CCOCC5)SC4=NC3=O)cc2)cc1 | -0.1% | 5.1% | 7.31µM* | 1.1 | 5.8% | 17.9%
Cc1cccc(N2CCN(c3ccc4cc(S(=O)(=O)N5CCC(C)CC5)ccc4n3)CC2)c1C | -0.1% | 5.6% | 22.0% | 7.4 | 8.4% | 50.1µM*
COC(=O)c1cc(-c2ccccc2)sc1N | 15.8µM* | 0.6% | ? | -1.3 | 9.3% | ?
CC1CC(C)CN(S(=O)(=O)c2ccc(C(=O)NCc3ccc4c(c3)OCO4)cc2)C1 (centres undefined) | 0.3% | 1.3% | 10.3µM* | 6.5 | 0.5% | -1.5%
CCN(CC)c1ccc(/C=N/N2CC(=O)NC2=S)cc1 | 0.8% | -14.1% | -5.5% | -2.1 | 9.0% | 3.55µM*
CCOc1ccc(C(=O)CC(NCc2cccs2)C(=O)O)cc1 (centres undefined) | 11.2µM* | 1.2% | 3.3% | -5.6 | -1.7% | ?
COC(=O)[C@@]1(Sc2ccc(C)cc2)CC(=O)N[C@@H]1c1ccco1 | -0.1% | . | . | 1.2 | . | 39.8µM*
COc1cccc(-c2noc(-c3cc4ccccc4oc3=O)n2)c1OC | 11.2µM* | 1.0% | ? | 6.1 | -1.7% | 13.3%
Cc1c(C(C)C)c(=O)n(-c2ccc(S(=O)(=O)NC3CC3)cc2)n1C | 0.3% | 1.7% | ? | -4.2 | 3.3% | -22.6%
N#Cc1ccc(/C=N/Nc2ccc(F)cc2)cc1 | . | . | . | 7.1 | . | 15.8µM*
CCOC(=O)c1cc2c(C)n(-c3ccc(C)cc3)c(C)c2ccc1=O | 0.6% | ? | ? | -2.0 | -2.9% | ?
Nc1cccc(C(=O)Nc2cccc3ncccc23)c1 | 3.4% | 11.6% | 7.0% | -2.3 | 2.2% | 13.1%
